{"source": "PubChem BioAssay (NCI)", "note": "The panel holds about 83,000 compounds, 20% with a hit somewhere; the sample as a whole holds those more often.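 Treatment: one concentration, 48 hours, 96-well format. Scoring: percent growth, with anything below 10 considered active.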 A number with no mark means an inactive call. The source made the active and inactive calls.", "data": [{"tested_on": "MDA-MB-468 breast", "assay": "NCI-60 one-dose screen, 48 h (100 = growth as untreated, 0 = no growth, -100 = all killed)", "conditions": "10 µM unless noted", "values": [{"smiles": "Cc1ccc(/C=C(/C#N)n2nnc3cccc(F)c32)cc1", "growth": "-16.1% (active)"}, {"smiles": "Cc1ccc(NC(=O)c2sc3nc4c(cc3c2N)C(=O)CCC4)cc1", "growth": "32.7%"}, {"smiles": "O=C(O)c1ccc2c3c(ncnc13)-c1ccccc1C2=O", "growth": "95.7%"}, {"smiles": "[2H]c1nc(Nc2ncc3cc(C(=O)N(C)C)n(C4CCCC4)c3n2)c([2H])c([2H])c1N1C([2H])([2H])C([2H])([2H])NC([2H])([2H])C1([2H])[2H]", "growth": "89%"}, {"smiles": "CCOc1cc2ncc(C#N)c(Nc3ccc(OCc4cccc(F)c4)c(Cl)c3)c2cc1NC(=O)CCCCC1CCSS1", "note": "(stereo not given)", "growth": "70.4%"}, {"smiles": "CCOC(=O)CC1CSC(N/N=C(/C)c2cccc(C(F)(F)F)c2)=N1", "note": "(stereo not given)", "growth": "104%"}, {"smiles": "CN1CCC2(CC1)N=C(SCC(=O)Nc1cnc3ccccc3c1)C(c1ccc(Br)cc1)=N2", "growth": "-43.8% (active)"}, {"smiles": "O=C1NC(=S)S/C1=C\\N1N=C(c2ccc(Cl)cc2)CC1c1ccc(F)cc1", "note": "(stereo not given)", "growth": "92.3%"}, {"smiles": "CCCCCCCCCCCCCCCCCCn1cc(COc2ccc(C=O)cc2)nn1", "growth": "104%"}, {"smiles": "Nc1nc2c(c3ncncc13)C(c1cccc(C(F)(F)F)c1)Cc1ncncc1-2", "note": "(stereo not given)", "growth": "-10.4% (active)"}, {"smiles": "Cc1nc2sc(C(=O)Nc3cccc(Br)c3)c(N)c2cc1C(O)c1ccccc1", "note": "(stereo not given)", "growth": "11.9%"}, {"smiles": "CCc1cc(Cl)c(OC)c(C(=O)NCC2CCCN2CC)c1O", "note": "(stereo not given)", "growth": "77.1%"}, {"smiles": "Cc1c(C(N)=O)sc2c1c(=O)n(Cc1ccccc1)c1nnc(S(C)(=O)=O)n21", "growth": "57.1%"}, {"smiles": "COc1ccc(OC)c(/C=C/C(=O)N/N=C/c2ccccc2)c1", "growth": "28.1%"}, {"smiles": "O=C(Nc1ccc(NCCN2CCOCC2)nc1)c1ccc([N+](=O)[O-])cc1", "growth": "104%"}, {"smiles": "COc1c(OCCCN2CCOCC2)ccc2c3n(c(=NC(=O)c4cnc(N)nc4)nc12)CCN3", "growth": "-23.5% (active)"}, {"smiles": "Cc1c(Cl)cccc1NC(=O)c1sc2nc3c(cc2c1N)CCCCCC3", "growth": "26.5%"}, {"smiles": "CCc1cccc(NC(=O)CNc2cc(S(=O)(=O)N(C)C)cc(C)c2C)c1", "growth": "87.3%"}, {"smiles": "Cc1ccc2cc3c(N)c4c(C)ccc(C)c4nc3nc2c1", "growth": "29.9%"}, {"smiles": "O=c1c2cccc3c(N4CCOCC4)ccc(c32)c2nc3ccccc3n12", "growth": "-63.5% (active)"}, {"smiles": "O=C(/C=C/c1ccco1)Nc1ncc(Cc2ccc(F)cc2)s1", "growth": "21.5%"}, {"smiles": "COc1ccc2c(c1)CCNC21C(=O)Nc2c(Br)cc(Br)cc21", "note": "(stereo not given)", "growth": "137%"}, {"smiles": "CCOC(=O)c1c[nH]c2cc(OCC3CC3)c(OCC3CC3)cc2c1=O", "growth": "107%"}, {"smiles": "C/C(=N/NC(N)=S)c1ccc(C)cc1", "growth": "23.5%"}, {"smiles": "N#C/C(=C\\c1ccc(-c2ccc(Cl)cc2)o1)C(=O)Nc1ncc(Cc2ccc(Br)cc2)s1", "growth": "25.7%"}, {"smiles": "C1CN(SSN2CCOCC2)CCO1", "growth": "-66.4% [100 µM] (active)"}, {"smiles": "C[C@@H]1CN(Cc2ccc(/C=C/c3n[nH]c4ccc5nc(-c6cn[nH]c6C(F)(F)F)c6c(c5c34)CCCC6)cc2)C[C@H](C)O1", "growth": "76.9%"}, {"smiles": "Cc1nn(CC(=O)O)c2c1C(=O)CC(C)(C)C2", "growth": "106%"}, {"smiles": "COc1ccc(C2=C(c3cn(C)c4ccccc34)C(=O)OC2)cc1OC", "growth": "1.23% (active)"}, {"smiles": "COc1ccc(N(c2nc(-c3ccc([N+](=O)[O-])cc3)cs2)C(C)C)cc1", "growth": "20.4%"}, {"smiles": "O=c1[nH]c(Cl)nc2c1cnn2-c1ccccc1", "growth": "101%"}, {"smiles": "CC1CCN(CCCCCOc2ccc3oc4cc(Cl)ccc4c(=O)c3c2)CC1", "growth": "57.7%"}, {"smiles": "O=C(CSc1nnc(-c2cccs2)n1-c1ccccc1)Nc1ccccc1F", "growth": "67.1%"}, {"smiles": "CCOC(=O)c1noc2c1CCc1cn(Cc3cc(OC)cc(OC)c3)cc1-2", "growth": "108%"}, {"smiles": "COc1ccc(Nc2ncnc3c2sc2nc(C)cc(C)c23)cc1", "growth": "95.1%"}, {"smiles": "CC(=O)Nc1ccc(Cl)cc1Cl", "growth": "90.1%"}, {"smiles": "CCSCC1CC(O)(c2ccccc2)C(c2ccccc2)C(c2ccc(Cl)cc2)O1", "note": "(stereo not given)", "growth": "35.9%"}, {"smiles": "C=CCN(CC=C)C(=O)[C@H](CC)[C@@H]1CC[C@@H](C)[C@@H]([C@H](C)[C@@H](O)[C@@H](C)C(=O)[C@H](CC)C2O[C@]3(C=C[C@@H](O)[C@]4(CC[C@@](C)([C@H]5CC[C@](O)(CC)[C@H](C)O5)O4)O3)[C@H](C)C[C@@H]2C)O1", "note": "(stereo not given in full)", "growth": "-19.1% (active)"}, {"smiles": "Cc1nc2ccc(Nc3nc(N4CCOCC4)nc(N4CCN(C)CC4)n3)cc2n1Cc1ccccc1", "growth": "66.8%"}, {"smiles": "COc1ccc(Oc2ccc(C3CC(c4cc(OC)c(OC)c(OC)c4)=NN3C(C)=O)cc2)cc1", "note": "(stereo not given)", "growth": "4.96% (active)"}]}]}
